TTR transcr act = increases transthyretin transcription; 1.3% of 92,000 active; activation, % at 16.7 µM; SH-SY5Y TTR promoter Gaussia luciferase, luminescence; 100% = recombinant luciferase protein wells;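 active = activation above the mean of all tested compounds plus 3 SD, cut at about 9.5% in these data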;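 note: cells exposed to compounds for one day before reading; 0% = median of all test compound wells on the plate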
HuH7 TTR inh = HuH7 TTR transcription inhibition, counter-screen | inhibition, % at 16.7 µM | HuH7 TTR promoter-Gaussia luciferase reporter, luminescence | shares compounds with TTR transcr act | 4% of 1,100 active;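 active = average inhibition above the solvent-only control wells' mean plus 3 SD, cut at about 15% in these data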;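 note: 0% = cells with DMSO only and 100% = cells with inhibitor control FD; inhibitors lower well luminescence so higher value means more inhibition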
TTR up confirm = confirmation of human transthyretin transcription activators | shares compounds with TTR transcr act | SHSY5Y TTR promoter Gaussia luciferase, luminescence; 100% = purified Lucia enzyme wells, no cells | activation, % at 16.7 µM | 1,100 tested, under 10 active;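 active = mean activation above a set limit taken from the earlier primary screen, cut at about 11% in these data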;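 note: 0% = DMSO-treated cells and 100% = recombinant Lucia luciferase without cells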
* marks the source's active call; other numbers are inactive results. This is one part of a sample in which hits are shown more often than they occur.

SMILES	TTR transcr act	others
O=S1(=O)CCSC[C@@H](CN2CCOCC2)N1	0
COc1ccccc1CNC(=O)C1CCN(S(=O)(=O)c2ccc3c(c2)OCCCO3)CC1	0
COc1ccc(C(=O)C2CCCN(C(=O)c3c4c(nn3C)CCCC4)C2)cc1F (stereo not given)	2
COC(=O)c1cc(C#N)c(=O)[nH]c1C	0
CCOC(=O)[C@]12CCCC3=C1N(CCC3)C(=O)[C@@H](CC(=O)NCC1CCCCC1)C2	0
CC(C)[C@H](NC(=O)c1ccco1)C(=O)OCC(=O)Nc1cccc(F)c1	0
Cc1cccc(C(=O)Nc2nccs2)c1[N+](=O)[O-]	40*	HuH7 TTR inh=-7;TTR up confirm=0
CCn1c(SCC(=O)Nc2cccc(OC)c2)nc2ccccc2c1=O	-2
O=C(CN1C(=O)C2C3C=CC(C4CC34)C2C1=O)Nc1cnc2ccccc2c1 (stereo not given)	-2
CN(CCc1ccccc1)C(=O)c1cccc(NC(=O)Cc2cccc(NC(=O)C3CCN(C(=O)C4CCCC4)CC3)c2)c1	0
CC(OC(=O)Cn1c(C(F)(F)F)nc2ccccc21)C(=O)N1CCCc2ccccc21 (stereo not given)	4
COC(=O)C1CN(CCO)CCS(=O)(=O)N1Cc1cn(Cc2ccccc2Br)nn1 (stereo not given)	4
C=CCN(C(=O)[C@@H](C)[C@@H](O)c1ccc(C(C)=O)cc1)c1ccccc1	4
Cc1cccc(NC(=O)CSc2c3c(nc4ccccc24)CCC3)n1	1
O=[N+]([O-])c1ccc(C=NN2CCNC2=S)o1	10.0*	HuH7 TTR inh=8;TTR up confirm=1
Cc1cc(C(=O)OCC(=O)Nc2cccc(S(=O)(=O)N3CCOCC3)c2)c(C)o1	0
O=C(CNC(=O)c1ccccc1F)NCCc1ccc(Cl)cc1Cl	3
Cc1cccc(Oc2nc(-c3ccccc3)cc(C)c2S(C)(=O)=O)c1C	12*	HuH7 TTR inh=-9;TTR up confirm=-1
Cc1cc(C(F)F)n2nc(C(=O)Nc3c(F)cc(F)cc3Br)nc2n1	1
Cc1ccc2nc(Cl)cc(=O)n2c1	1
Cc1ccc(C(=O)N/C(=C\c2ccco2)C(=O)NCCCn2ccnc2)cc1C	-1
Cc1ccccc1C(=O)NCC(=O)c1ccccc1	2
O=C(COC(=O)CCSc1ccccc1Cl)Nc1ccc(F)cc1F	10.0*	HuH7 TTR inh=-6;TTR up confirm=3
O=C(OCC#CCSc1nnc(-c2cccc3ccccc23)o1)C1CC1	0
Cc1nn(Cc2ccccc2)c(Cl)c1C(=O)NCCc1ccc(Cl)cc1	-1
SMILES	TTR transcr act	others
O=C/C(=C\Nc1ccccn1)c1nc2ccccc2o1	11*	HuH7 TTR inh=25*;TTR up confirm=-1
O=C(Nc1nccs1)c1ccc2c(c1)OCO2	0
CC(C(=O)NC1CCCC1)n1c(C2CC2)nc2ccccc21 (stereo not given)	3
COc1cccc(CNc2ccc(F)c(Cl)c2)c1O	13*	HuH7 TTR inh=-13;TTR up confirm=0
O=C(O)CCc1ccc(-c2cccs2)n1NC(=O)c1ccco1	-3
Cc1ccc(S(=O)(=O)N2C=C(c3ccccc3)c3ccccc3-c3ccccc32)cc1	3
Cc1c(CC(C)C)nc(N)c(C#N)c1-c1ccccc1	0
COc1cc(SC)ccc1C(=O)NCc1ccc(C)cc1	-2
COc1cc(SC)ccc1C(=O)NCCNC(=O)c1nonc1N	14*	HuH7 TTR inh=-28;TTR up confirm=0
CNC(=O)CN(Cc1ccccc1)S(=O)(=O)c1ccccc1	2
O=c1c2cc3cc(Cl)ccc3nc2ncn1CCc1ccc(O)cc1	0
COc1ccc(CN(C)CCCn2ccc(N)nc2=O)cc1OC	0
CCCc1nc(N)c(C#N)c(-c2cccnc2)c1CC	2
CCN(C(=O)[C@@H](C)[C@@H](O)c1ccc(C(C)=O)cc1)c1ccccc1	11*	HuH7 TTR inh=-4;TTR up confirm=0
COc1cc(OC)c(NC(=O)c2cccc(F)c2)cc1Cl	-2
O=C(CN1C(=O)c2ccccc2S1(=O)=O)NCc1ccccc1	1
CCCCN1Cc2c(nc3cc(-c4ccco4)[nH]n3c2=O)C1=O	2
O=C(NC(=O)c1ccccc1F)OCc1ccc(Cl)cc1Cl	20*	HuH7 TTR inh=-14;TTR up confirm=1
Cc1nc(-c2cc(C#N)c(=O)[nH]c2C)cs1	16*	HuH7 TTR inh=-12;TTR up confirm=1
O=C(O)CSCC(=O)N1CCCCC1	-1
CC1CC(C)CN(S(=O)(=O)c2cccc3nsnc23)C1 (stereo not given)	-1
O=C(OCC#CCSc1nnc(-c2cccc3ccccc23)o1)c1ccncc1	-1
CCc1nc2c(OCCOc3ccc(F)cc3)cccn2c1N(C)C(=O)C(C)C	3
CCOC(=O)C1=CCN(S(=O)(=O)c2ccccc2F)C1c1ccccc1 (stereo not given)	-1
O=C(Cn1c(=O)c2cccn2c2cccnc21)NCCCN1CCN(c2ccccc2)CC1	-1
SMILES	TTR transcr act	others
CCN1CCCCC(NC(=O)c2ccc(F)cc2)C1=O (stereo not given)	-1
CN(CCCn1ccc(N)nc1=O)Cc1ccco1	17*	HuH7 TTR inh=-9;TTR up confirm=0
CC1CCc2nc3ccccc3c(C(=O)OCC(=O)N(C)C3CCS(=O)(=O)C3)c2C1 (stereo not given)	0
COc1c(S(=O)(=O)NCCCn2ccnc2)ccc(Cl)c1Cl	5
CCOC(=O)[C@]12CCCC=C1N(Cc1ccc(OC)cc1)C(=O)[C@@H]2CC(=O)NCc1ccc(C)o1	0
CCOC(=O)c1c(CN2CCCCC2)oc2ccc(OC)cc12	-1
O=C/C(=C\Nc1ccccn1)c1nc2cc(Cl)ccc2o1	1
Cc1ccc(SCC(=O)NCCSCc2ccccc2)cc1	1
O=C(O)CCc1ccc(-c2ccccc2)n1NC(=O)c1ccco1	22*	HuH7 TTR inh=-19;TTR up confirm=0
COc1ccc2c(c1)C[C@@H]1CC(C)(C)CN1S2(=O)=O	9
COC(=O)CSc1nnc(-c2ccc(OC)c(OC)c2)o1	3
O=C(O)C1(C(=O)O)CCC2(CCCCC2)CC1	10.0*	HuH7 TTR inh=-13;TTR up confirm=1
CCN1CCN(S(=O)(=O)c2cccc3nsnc23)CC1	5
CN(CCc1ccccc1)C(=O)c1cccc(NC(=O)Cc2cccc(NC(=O)C3CCN(C(=O)C4CC4)CC3)c2)c1	0
CCOC(=O)Cc1csc(NC(=O)CSc2nnc(-c3ccc(NS(=O)(=O)CC)cc3)o2)n1	-3

High-throughput results (PubChem BioAssay)
